This is a sample that favours compounds with a hit; in the whole collection about 2.7% have one here.
GLP1R ag – qHTS of GLP-1 Receptor Agonists; Glucagon-like peptide 1 receptor (Homo sapiens), P43220; HEK293 GLP-1R CRE-luciferase, luminescence, 4-6 h; cells express a hypersensitive GLP-1R form; Potency, µM (top dose mostly 45.6 µM), most hits filed as activators; 380,000 compounds, 0.007% hits
IDH1 R132H inh – qHTS for Inhibitors of mutant isocitrate dehydrogenase 1 (IDH1): qHTS; IDH1-R132H enzyme, NADPH consumption, diaphorase/resazurin fluorescence; 390,000 compounds, 0.093% hits; Potency, µM (series often up to 76.6 µM), most hits filed as inhibitors; AID 602179, 2012; Isocitrate dehydrogenase [NADP] cytoplasmic (Homo sapiens), O75874; further: nearly all actives have a fitted effect of over 65% in size
Target sequence (O75874 whole entry R132H, stated change not applied): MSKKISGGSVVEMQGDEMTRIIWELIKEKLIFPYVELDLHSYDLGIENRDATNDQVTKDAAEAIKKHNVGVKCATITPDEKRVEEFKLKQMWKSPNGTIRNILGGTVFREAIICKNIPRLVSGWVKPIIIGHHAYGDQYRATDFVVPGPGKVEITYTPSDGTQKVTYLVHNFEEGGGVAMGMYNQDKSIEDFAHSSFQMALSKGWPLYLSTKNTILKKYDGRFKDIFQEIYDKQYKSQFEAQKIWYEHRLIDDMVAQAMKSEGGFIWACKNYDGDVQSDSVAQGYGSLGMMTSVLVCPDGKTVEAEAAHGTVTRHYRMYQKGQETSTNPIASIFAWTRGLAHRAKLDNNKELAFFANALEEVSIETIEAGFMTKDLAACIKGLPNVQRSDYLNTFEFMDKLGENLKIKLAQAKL
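IDH1-R132H (0.5 ug/mL dispensed) in pH 7.5 Tris buffer was preincubated 30 min with compound, then given a substrate mix of 0.016 mM NADPH and 2 mM alpha-KG for 80 min at room temperature; remaining NADPH was read by diaphorase/resazurin fluorescence.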
GLP1R inv ag – qHTS of GLP-1 Receptor Inverse Agonists (Inhibition Mode); Glucagon-like peptide 1 receptor (Homo sapiens), P43220; HEK293 GLP-1R CRE-luciferase, luminescence, 24 h; GLP-1R form is constitutively active; Potency, µM (titrated, usually from 38.3 µM), actives largely listed as inhibitors; 410,000 compounds, 1.6% hits; AID 624417, 2012; further: nearly all actives have a fitted effect of over 55% in size
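Inverse agonism was detected as reduced cAMP-driven luciferase luminescence after 24 h compound treatment. The cells were HEK293 clones expressing constitutively active human GLP-1R with the reporter. Reporter-only and GPR119 cell lines served as counterscreen controls.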
TrxR1 substrate – qHTS Assay for Substrates of Mammalian Selenoprotein Thioredoxin Reductase 1 (TrxR1): qHTS; purified TrxR1 substrate turnover, NADPH consumption readout; AID 588456, 2011; 390,000 compounds, 0.01% hits; Thioredoxin reductase 1, cytoplasmic (Rattus norvegicus), O89049; Potency, µM (series often up to 114 µM); further: nearly all actives have a fitted effect of over 50% in size
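Rat TrxR1, dispensed at 90 nM, was prereduced with 400 uM NADPH (final) for 5 min at ~22 deg C, then incubated with compound 15 min before 400 uM selenite. A first-read NADPH fluorescence drop versus no-compound background flagged substrates.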
TrxR1 inh – qHTS Assay for Inhibitors of Mammalian Selenoprotein Thioredoxin Reductase 1 (TrxR1): qHTS; Potency, µM (series often up to 114 µM), actives largely listed as inhibitors; 390,000 compounds, 1% hits; AID 588453, 2011; recombinant rTrxR1, NADPH fluorescence consumption, selenite substrate; Thioredoxin reductase 1, cytoplasmic (Rattus norvegicus), O89049; further: nearly all actives have a fitted effect of over 65% in size
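Rat TrxR1 (90 nM in the dispensed reagent) was pre-reduced with 400 uM NADPH for 5 min at room temperature, then incubated with compound for 15 min. After 400 uM selenite was added, NADPH fluorescence (Ex 340/Em 450 nm) was followed for 8 min.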
GLP1R cytotox – qHTS of GLP-1 Receptor Inverse Agonists: Cytotox Screen; Potency, µM (series often up to 38.3 µM), hits mostly inhibitors; 410,000 compounds, 0.13% hits; HEK293 cAMP-luciferase reporter cells, luminescence, 24 h; AID 624418, 2012;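 further: loss of luciferase light is scored as toxicity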
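1536-well qHTS counterscreen of the MLSMR; 200 cells/uL, 12 h pre-incubation, 23 nL cpd, 24 h at 37 deg C 5% CO2, luciferase detection reagent, 12 min RT, luminescence. Inhibition = undesired.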
Hits are given with their value; 0 = inactive; ? = inconclusive; - = no result given; [ ] = dose if it differs, or a comment. The call rests on the fitted dose curve; in most records, active means well fitted curve in the direction sought with a large enough effect; inconclusive means small, poorly fitted or top-dose-only effect, or another doubt; inactive means no such curve, though single readings can be large; an effect the other way counts as inactive or inconclusive.

SMILES | GLP1R ag | IDH1 R132H inh | GLP1R inv ag | TrxR1 substrate | TrxR1 inh | GLP1R cytotox
O=C(Nc1ccc(Cl)cc1)NC1CCCCC1Cc1ccco1 (configuration not stated) | 0 | 0 | 10µM | 0 | 0 | 0
Cc1ccc(NC(=O)N2CCCC(c3nc(-c4ccc(F)cc4)no3)C2)cc1 (configuration not stated) | 0 | 0 | 7.9µM | 0 | 0 | ?
O=C1CC(c2nc3ccccc3n2CCCCOc2ccccc2)CN1c1ccccc1Cl (configuration not stated) | - | 0 | 10µM | 0 | 0 | 0
CCOc1ccccc1N1CC(c2nc3ccccc3n2CCCCOc2ccccc2)CC1=O (configuration not stated) | - | 0 | 0 | 0 | 0 | 0
O=C(NCCc1ccccc1F)c1ccc2c(c1)OCCO2 | 0 | 0 | 0.891µM | 0 | 0 | 0
Cc1ccc(NC(=S)NC(NC(=O)c2ccccc2)C(Cl)(Cl)Cl)c(C)c1 (configuration not stated) | 0 | 0 | 3.55µM | 0 | 0 | ?
O=S(=O)(c1cccc2cccnc12)N1CCN(c2ccccc2)CC1 | 0 | 0 | 0 | 0 | 0 | 0
O=C(NCC12CC3CC(CC(C3)C1)C2)c1cc2n(n1)C(C(F)(F)F)CC(c1ccco1)N2 (configuration not stated) | 0 | 0 | 3.5µM | 0 | 0 | 0
CSc1cccc(NC(=O)c2ccc(CN3CCc4ccccc4C3)cc2)c1 | 0 | 0 | ? | 0 | 0 | 0
COc1ccc(-c2cn3c(C)c(C(=O)N4CCCc5ccccc54)sc3n2)cc1 | 0 | 0 | 8.9µM | 0 | 0 | 0
CSc1nc(C)cc(C)c1S(=O)(=O)c1ccccc1C | 0 | 0 | 5µM | 0 | 0 | 0
Oc1ccc(/C=C/c2ccc(/C=C/c3ccc(O)cc3)c(Br)c2)cc1 | - | - | - | 0 | 22µM | -
CCOc1ccc(NC(=O)C(c2ccccn2)N(C(=O)CCl)c2ccc(OCC)cc2)cc1 (configuration not stated) | 0 | 0 | 0 | 0 | 79µM | 0
Cc1ccn2c(Nc3ccccc3C)c(-c3ccc(N4CCOCC4)cc3)nc2c1 | - | 0 | 13µM | 0 | ? | 0
OC(CNCc1ccncc1)c1ccccc1 (configuration not stated) | 0 | 0 | 0 | 0 | 0 | 0
CCN1CCN(C(c2cccc(F)c2)c2c(O)cc(C)n(CCOC)c2=O)CC1 (configuration not stated) | - | 0 | 0 | 0 | 11.2µM | 0
CCOC(=O)/C=C(/C)N1N=C(c2ccc(OC)cc2)CC1c1cccc([N+](=O)[O-])c1 (configuration not stated) | 0 | 0 | ? | 0 | 50µM | 0
Cc1occc1C(=O)NCc1ccccc1F | 0 | 0 | 0 | 0 | 10µM | 0
Cc1c(Cl)cccc1NC(=O)c1ncn(-c2ccccc2)n1 | - | 0 | 0 | 0 | 0 | 0
CC1(C)Cc2c(cnn2-c2ccccc2)C(=O)/C1=N\NC(=O)c1ccccc1N | 0 | 0 | 0 | 0 | 0 | 0
CC(=O)c1ccccc1S(=O)(=O)N1CCN(c2nc(-c3cccs3)nc3ccccc23)CC1 | - | - | - | 0 | 0 | -
CCN(CC(=O)Nc1cc(S(=O)(=O)N2CCCCC2)ccc1Cl)Cc1ccccc1 | 0 | 0 | 5.6µM | 0 | 0 | 0
OCC1(Cc2cccc(C(F)(F)F)c2)CCN(Cc2cc3ccccc3o2)CC1 | 0 | 0 | ? | 0 | 0 | ?
CCN(CC)C(=O)c1sc2c(c1C)c(=O)n(-c1ccc(OC)cc1OC)c(=O)n2CC(=O)Nc1ccccc1 | - | 0 | 0 | 0 | 0 | 0
CNC(=O)c1cn(-c2ccc(Cl)cc2)c(=O)c2ccccc12 | 0 | 0 | 0 | 0[11.4 µM] | 0[11.4 µM] | 0
SMILES | GLP1R ag | IDH1 R132H inh | GLP1R inv ag | TrxR1 substrate | TrxR1 inh | GLP1R cytotox
CC1(c2ccccc2)NC(=O)N(CC(=O)Nc2ccc3c(c2)CCC3)C1=O (configuration not stated) | 0 | 0 | 10µM | 0 | 0 | 0
Cc1cc(N2CCC(C)CC2)nc(SCC(=O)c2ccccc2)n1 | 0 | 0 | 3.16µM | 0 | 0 | 0
CC(=O)c1ccc(OCC(=O)N2CCCCC2)cc1 | 0 | - | - | - | - | -
CCOC(=O)c1c(-c2ccccc2)csc1NC(=O)CCN1C(=O)c2ccccc2C1=O | 0 | 0 | 0 | 0 | 0 | 0
O=C(O)COc1ccccc1C(Nc1cccnc1)c1cc(Cl)c2cccnc2c1O (configuration not stated) | 0 | ? | 0 | 0 | 0.56µM | 0
C(=N\Nc1nc(Nc2ccccc2)nc(N2CCOCC2)n1)/c1c[nH]c2ccccc12 | 0 | 0 | ? | 0 | 0 | 0
Cc1ccc(Cl)cc1N1CCN(C(=O)c2cc(S(=O)(=O)N3CCCC3)cn2C)CC1 | - | 0 | 0 | 0 | 0 | 0
C#C[C@]1(O)CC[C@H]2[C@@H]3CCC4=CCCC[C@@H]4[C@H]3C(=C)C[C@@]21CC | 0 | - | - | - | - | -
O=C(NC1CCCC1)C(C1CC1)n1c(-c2ccccn2)nc2ccccc21 (configuration not stated) | - | - | 0 | - | - | 0
CCCOc1ccccc1NC(=O)c1c(-c2ccccc2)noc1C | 0 | 0 | 11.2µM | 0 | 0 | 0
CC(C)(C)C1CCc2nc(NC(=O)COc3ccc(F)cc3)sc2C1 (configuration not stated) | - | 0 | ? | 0 | 0 | 0
CC(COc1ccccc1)NN (configuration not stated) | 0 | - | - | - | - | -
COc1ccc(C(=O)C2CCCN(Cc3c(O)cccc3OC)C2)cc1OC (configuration not stated) | 0 | 0 | 0 | 0 | 0 | 0
CC(NC(=O)c1nn(C)c2c1CSc1ccccc1-2)c1ccccc1 (configuration not stated) | - | 0 | 0 | 0 | 0 | 0
CCC/C=C1/CCCOC(C(=O)NCCOC)(C(F)(F)F)C1 (configuration not stated) | - | - | - | 0 | 0 | -
Cc1ccccc1NC(=O)c1nnn(-c2ccc3c(c2)OCCO3)c1N | 0 | 0 | 0 | 0 | 0 | 0
COC(=O)C1=CN(c2ccc(N3CCOCC3)cc2)C(N)=C(C#N)C1c1cccc(F)c1 (configuration not stated) | - | - | 0 | - | - | 0
CN(CC(=O)Nc1ccc(OC(F)(F)F)cc1)C(=O)Cc1cccs1 | 0 | 0 | 11.2µM | 0 | 0 | 0
Cc1cccc(NC(=O)NCCc2c[nH]c3ccccc23)c1 | 0 | 0 | 8.9µM | 0 | 0 | 0
Cc1cc2nc(C3CCN(CC4COc5ccccc5O4)CC3)[nH]c2cc1C (configuration not stated) | 0 | 0 | 10µM | 0 | 0 | 0
C/C(=N/NC(=O)CNC(=O)CCc1ccccc1)c1ccc(Cl)cc1 | 0 | 0 | ? | 0 | 0 | ?
Cc1oc(-c2ccccc2)cc1C(=O)Nc1cccc2ccccc12 | 0 | 0 | 10µM | 0 | ? | 0

Screening data: PubChem BioAssay, National Center for Advancing Translational Sciences (NCATS)
